# Publication PMC7862700, “An all-to-all approach to the identification of sequence-specific readers for epigenetic DNA modifications on cytosine”
# Assays:
# Assay in all cases: DAPPL (digital affinity profiling via proximity ligation, sequencing); 10 mM Tris-HCl pH 7.5, 50 mM NaCl, 1 mM DTT, 4% glycerol, room temperature, 30 min; GST-TFs on glutathione beads, 16-mer random dsDNA library, 0.1% formaldehyde crosslink after washing; high values mean tight binding
# [1] = biological target: T1, FLI1 (Homo sapiens, UniProt Q01543 1-452); settings: protein: recombinant; tags: N-terminal GST; dsDNA, one strand shown
# T1 sequence: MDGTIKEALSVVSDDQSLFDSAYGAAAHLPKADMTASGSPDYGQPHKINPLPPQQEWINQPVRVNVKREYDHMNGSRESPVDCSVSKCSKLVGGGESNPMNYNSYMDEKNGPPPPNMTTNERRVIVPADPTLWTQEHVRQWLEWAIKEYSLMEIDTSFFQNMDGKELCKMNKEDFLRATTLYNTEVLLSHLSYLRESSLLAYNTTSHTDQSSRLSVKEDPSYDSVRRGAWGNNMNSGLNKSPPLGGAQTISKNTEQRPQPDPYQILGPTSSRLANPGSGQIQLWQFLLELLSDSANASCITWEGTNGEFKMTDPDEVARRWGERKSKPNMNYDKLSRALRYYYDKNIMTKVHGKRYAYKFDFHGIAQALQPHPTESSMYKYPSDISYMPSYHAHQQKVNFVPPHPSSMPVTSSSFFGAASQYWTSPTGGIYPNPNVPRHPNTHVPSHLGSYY
# Method in brief: (§1)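 Human transcription factors carrying a GST fusion were produced in yeast, bound to glutathione beads, tagged with DNA barcodes and pooled together with a tag-only sample. Each pool was held with 200 nmole of a random double-stranded 16-mer DNA library in Tris/NaCl/DTT/glycerol buffer for 30 min at room temperature, then washed, crosslinked in 0.1% formaldehyde, proximity-ligated with BsaI/T4 ligase (1 h, 37 °C), PCR-amplified and sequenced on an Illumina NextSeq500. Binding signal is the read frequency of each hexamer for a given factor divided by its frequency in the tag-only sample.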
# [2] = biological target: T2, ELK1 (Homo sapiens, UniProt P19419 1-428); settings: protein: recombinant; tags: N-terminal GST; dsDNA, one strand shown
# T2 sequence: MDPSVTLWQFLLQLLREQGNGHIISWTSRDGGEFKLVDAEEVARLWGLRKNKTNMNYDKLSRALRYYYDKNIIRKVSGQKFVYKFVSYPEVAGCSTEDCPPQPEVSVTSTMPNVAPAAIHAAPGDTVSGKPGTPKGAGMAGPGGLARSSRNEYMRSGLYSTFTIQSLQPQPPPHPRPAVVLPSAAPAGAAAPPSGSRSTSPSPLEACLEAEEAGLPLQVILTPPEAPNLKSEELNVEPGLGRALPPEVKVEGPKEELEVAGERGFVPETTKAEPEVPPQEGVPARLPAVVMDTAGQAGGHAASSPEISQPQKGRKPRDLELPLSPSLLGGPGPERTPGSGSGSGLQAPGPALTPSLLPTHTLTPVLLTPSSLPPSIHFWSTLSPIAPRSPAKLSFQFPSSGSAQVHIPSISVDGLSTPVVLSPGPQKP
# Method in brief: as §1
# [3] = biological target: T3, GABPA (Homo sapiens, UniProt Q06546 1-454); settings: protein: recombinant; tags: N-terminal GST; dsDNA, one strand shown
# T3 sequence: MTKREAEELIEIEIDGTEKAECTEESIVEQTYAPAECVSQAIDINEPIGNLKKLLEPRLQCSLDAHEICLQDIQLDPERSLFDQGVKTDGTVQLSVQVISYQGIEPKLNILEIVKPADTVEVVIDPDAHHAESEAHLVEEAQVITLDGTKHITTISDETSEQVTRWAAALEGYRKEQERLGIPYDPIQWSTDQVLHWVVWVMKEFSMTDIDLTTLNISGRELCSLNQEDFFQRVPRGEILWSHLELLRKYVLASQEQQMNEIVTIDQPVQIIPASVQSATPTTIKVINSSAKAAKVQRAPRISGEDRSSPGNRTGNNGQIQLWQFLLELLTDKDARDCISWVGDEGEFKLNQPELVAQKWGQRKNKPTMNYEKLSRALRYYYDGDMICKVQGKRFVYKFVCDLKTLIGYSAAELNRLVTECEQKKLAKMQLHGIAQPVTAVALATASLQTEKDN
# Method in brief: as §1
# [4] = biological target: T4, ERG (Homo sapiens, UniProt P11308 1-479); settings: protein: recombinant; tags: N-terminal GST; dsDNA, one strand shown
# T4 sequence: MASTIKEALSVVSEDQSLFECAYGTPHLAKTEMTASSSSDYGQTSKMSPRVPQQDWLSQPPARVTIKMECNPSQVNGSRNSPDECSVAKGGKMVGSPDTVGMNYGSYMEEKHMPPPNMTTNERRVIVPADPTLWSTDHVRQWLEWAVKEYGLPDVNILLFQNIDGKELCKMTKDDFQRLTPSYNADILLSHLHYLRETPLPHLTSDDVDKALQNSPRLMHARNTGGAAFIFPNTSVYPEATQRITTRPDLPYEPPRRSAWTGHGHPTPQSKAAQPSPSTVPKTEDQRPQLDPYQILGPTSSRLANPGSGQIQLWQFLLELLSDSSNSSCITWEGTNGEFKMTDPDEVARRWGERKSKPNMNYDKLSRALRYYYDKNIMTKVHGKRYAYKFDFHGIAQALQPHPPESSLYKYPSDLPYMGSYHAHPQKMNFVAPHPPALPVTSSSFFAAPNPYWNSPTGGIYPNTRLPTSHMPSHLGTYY
# Method in brief: as §1
# [5] = biological target: ELF1 (Homo sapiens, UniProt P32519 1-619); settings: protein: recombinant; tags: N-terminal GST; dsDNA, one strand shown
# Method in brief: as §1
# [6] = biological target: T5, EHF (Homo sapiens, UniProt Q9NZC4 1-300); settings: protein: recombinant; tags: N-terminal GST; dsDNA, one strand shown
# T5 sequence: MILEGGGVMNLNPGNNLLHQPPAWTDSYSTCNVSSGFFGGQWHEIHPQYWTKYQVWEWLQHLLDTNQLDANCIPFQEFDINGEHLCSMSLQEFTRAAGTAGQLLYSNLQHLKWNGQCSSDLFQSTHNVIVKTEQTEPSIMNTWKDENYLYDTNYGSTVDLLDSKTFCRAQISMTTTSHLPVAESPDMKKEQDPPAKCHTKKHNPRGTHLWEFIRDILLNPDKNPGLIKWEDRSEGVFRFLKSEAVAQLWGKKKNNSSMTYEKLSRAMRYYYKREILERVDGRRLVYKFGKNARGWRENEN
# Method in brief: as §1
# [7] = biological target: SPIB (Homo sapiens, UniProt Q01892 1-262); settings: protein: recombinant; tags: N-terminal GST; dsDNA, one strand shown
# Method in brief: as §1
# [8] = biological target: T6, ELK3 (Homo sapiens, UniProt P41970 1-407); settings: protein: recombinant; tags: N-terminal GST; dsDNA, one strand shown
# T6 sequence: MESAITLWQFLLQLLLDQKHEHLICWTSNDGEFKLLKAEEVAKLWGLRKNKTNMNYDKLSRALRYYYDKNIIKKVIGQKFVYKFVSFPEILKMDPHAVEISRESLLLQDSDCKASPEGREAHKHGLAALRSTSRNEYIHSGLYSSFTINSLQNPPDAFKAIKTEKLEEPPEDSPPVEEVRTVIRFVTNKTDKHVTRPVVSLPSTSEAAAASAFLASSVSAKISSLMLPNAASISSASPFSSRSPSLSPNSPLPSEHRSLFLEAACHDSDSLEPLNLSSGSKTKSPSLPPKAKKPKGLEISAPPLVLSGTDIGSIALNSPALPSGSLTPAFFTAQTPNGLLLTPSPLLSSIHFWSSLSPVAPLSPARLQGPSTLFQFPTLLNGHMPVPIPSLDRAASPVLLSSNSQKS
# Method in brief: as §1
# [9] = biological target: T7, FEV (Homo sapiens, UniProt Q99581 1-238); settings: protein: recombinant; tags: N-terminal GST; dsDNA, one strand shown
# T7 sequence: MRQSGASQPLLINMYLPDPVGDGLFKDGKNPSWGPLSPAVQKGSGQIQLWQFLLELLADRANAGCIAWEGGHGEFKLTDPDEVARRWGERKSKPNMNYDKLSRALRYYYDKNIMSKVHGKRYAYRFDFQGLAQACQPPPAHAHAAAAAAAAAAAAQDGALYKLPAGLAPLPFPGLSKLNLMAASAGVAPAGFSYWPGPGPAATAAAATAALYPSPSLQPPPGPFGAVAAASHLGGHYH
# Method in brief: as §1
# [10] = biological target: ETV5 (Homo sapiens, UniProt P41161 1-510); settings: protein: recombinant; tags: N-terminal GST; dsDNA, one strand shown
# Method in brief: as §1
# [11] = biological target: HSF1 (Homo sapiens, UniProt Q00613 1-529); settings: protein: recombinant; tags: N-terminal GST; chain copies: 3; dsDNA, one strand shown
# Method in brief: as §1
# [12] = biological target: T8, SPIC (Homo sapiens, UniProt Q8N5J4 1-248); settings: protein: recombinant; tags: N-terminal GST; dsDNA, one strand shown
# T8 sequence: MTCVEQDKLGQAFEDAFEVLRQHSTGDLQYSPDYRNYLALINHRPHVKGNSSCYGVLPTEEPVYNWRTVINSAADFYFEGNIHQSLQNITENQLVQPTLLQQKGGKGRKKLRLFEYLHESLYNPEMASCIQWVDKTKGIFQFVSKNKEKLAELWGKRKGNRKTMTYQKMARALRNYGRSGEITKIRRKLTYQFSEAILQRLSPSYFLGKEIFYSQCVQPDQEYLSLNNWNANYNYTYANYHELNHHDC
# Method in brief: as §1
# [13] = biological target: ELF4 (Homo sapiens, UniProt Q99607 1-663); settings: protein: recombinant; tags: N-terminal GST; dsDNA, one strand shown
# Method in brief: as §1
# [14] = biological target: T9, ELK4 (Homo sapiens, UniProt P28324-2 1-405); settings: protein: recombinant; tags: N-terminal GST; dsDNA, one strand shown
# T9 sequence: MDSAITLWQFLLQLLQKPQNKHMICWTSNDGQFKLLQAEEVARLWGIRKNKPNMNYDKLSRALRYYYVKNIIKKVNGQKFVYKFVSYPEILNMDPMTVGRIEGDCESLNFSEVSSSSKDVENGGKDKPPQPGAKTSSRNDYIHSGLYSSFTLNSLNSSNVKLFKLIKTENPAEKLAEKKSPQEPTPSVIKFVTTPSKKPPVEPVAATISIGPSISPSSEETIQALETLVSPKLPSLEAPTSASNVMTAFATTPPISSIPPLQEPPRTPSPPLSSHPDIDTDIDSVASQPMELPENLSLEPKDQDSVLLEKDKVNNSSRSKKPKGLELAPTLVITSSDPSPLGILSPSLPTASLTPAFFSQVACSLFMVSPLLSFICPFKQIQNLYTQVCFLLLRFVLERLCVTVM
# Method in brief: as §1
# [15] = biological target: T10, ETV2 (Homo sapiens, UniProt O00321 1-342); settings: protein: recombinant; tags: N-terminal GST; dsDNA, one strand shown
# T10 sequence: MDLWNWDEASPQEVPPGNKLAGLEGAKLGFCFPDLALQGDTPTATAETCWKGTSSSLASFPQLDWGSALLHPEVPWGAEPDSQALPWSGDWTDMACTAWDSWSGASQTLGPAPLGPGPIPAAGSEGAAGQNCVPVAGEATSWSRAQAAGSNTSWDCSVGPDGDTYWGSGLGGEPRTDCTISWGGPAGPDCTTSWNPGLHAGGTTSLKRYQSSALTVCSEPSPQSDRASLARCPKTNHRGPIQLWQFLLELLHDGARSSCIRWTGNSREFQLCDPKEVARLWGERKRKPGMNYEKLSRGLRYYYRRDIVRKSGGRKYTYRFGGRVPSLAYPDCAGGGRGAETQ
# Method in brief: as §1
# [16] = biological target: T11, ELF3 (Homo sapiens, UniProt P78545 1-371); settings: protein: recombinant; tags: N-terminal GST; dsDNA, one strand shown
# T11 sequence: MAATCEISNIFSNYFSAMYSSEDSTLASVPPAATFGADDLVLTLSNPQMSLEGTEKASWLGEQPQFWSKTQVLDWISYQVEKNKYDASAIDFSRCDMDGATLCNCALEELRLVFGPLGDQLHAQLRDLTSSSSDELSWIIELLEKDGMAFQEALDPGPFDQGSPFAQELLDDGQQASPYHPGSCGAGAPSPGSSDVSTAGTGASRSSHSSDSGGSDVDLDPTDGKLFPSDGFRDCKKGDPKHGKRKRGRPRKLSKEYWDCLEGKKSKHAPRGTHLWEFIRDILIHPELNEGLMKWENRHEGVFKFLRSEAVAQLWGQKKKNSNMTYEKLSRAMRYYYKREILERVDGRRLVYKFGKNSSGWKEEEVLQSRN
# Method in brief: as §1
# [17] = biological target: ETV1 (Homo sapiens, UniProt P50549 1-477); settings: protein: recombinant; tags: N-terminal GST; dsDNA, one strand shown
# Method in brief: as §1
# Chain of SPIB (Q01892 whole entry): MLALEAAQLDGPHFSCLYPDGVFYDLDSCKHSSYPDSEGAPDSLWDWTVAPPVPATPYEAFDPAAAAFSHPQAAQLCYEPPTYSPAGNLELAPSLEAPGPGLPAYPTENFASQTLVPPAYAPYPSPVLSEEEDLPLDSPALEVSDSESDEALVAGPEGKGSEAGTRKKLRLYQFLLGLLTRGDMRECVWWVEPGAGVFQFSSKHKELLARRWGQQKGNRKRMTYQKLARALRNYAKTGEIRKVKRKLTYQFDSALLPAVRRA
# Chain of ETV5 (P41161 whole entry): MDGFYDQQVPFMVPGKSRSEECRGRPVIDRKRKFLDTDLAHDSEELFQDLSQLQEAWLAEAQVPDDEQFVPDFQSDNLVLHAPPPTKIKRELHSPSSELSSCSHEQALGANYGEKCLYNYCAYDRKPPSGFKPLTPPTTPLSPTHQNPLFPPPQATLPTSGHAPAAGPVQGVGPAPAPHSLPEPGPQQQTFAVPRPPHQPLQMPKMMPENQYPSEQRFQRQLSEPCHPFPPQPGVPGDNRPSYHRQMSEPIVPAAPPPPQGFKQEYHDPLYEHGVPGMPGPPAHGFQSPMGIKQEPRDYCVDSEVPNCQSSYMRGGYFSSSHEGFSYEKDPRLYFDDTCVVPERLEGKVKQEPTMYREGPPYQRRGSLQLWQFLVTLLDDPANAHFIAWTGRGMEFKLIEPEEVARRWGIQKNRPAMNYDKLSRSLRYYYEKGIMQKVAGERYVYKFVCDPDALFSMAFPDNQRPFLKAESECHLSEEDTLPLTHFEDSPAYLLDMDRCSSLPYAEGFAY
# Chain of ELF1 (P32519 whole entry): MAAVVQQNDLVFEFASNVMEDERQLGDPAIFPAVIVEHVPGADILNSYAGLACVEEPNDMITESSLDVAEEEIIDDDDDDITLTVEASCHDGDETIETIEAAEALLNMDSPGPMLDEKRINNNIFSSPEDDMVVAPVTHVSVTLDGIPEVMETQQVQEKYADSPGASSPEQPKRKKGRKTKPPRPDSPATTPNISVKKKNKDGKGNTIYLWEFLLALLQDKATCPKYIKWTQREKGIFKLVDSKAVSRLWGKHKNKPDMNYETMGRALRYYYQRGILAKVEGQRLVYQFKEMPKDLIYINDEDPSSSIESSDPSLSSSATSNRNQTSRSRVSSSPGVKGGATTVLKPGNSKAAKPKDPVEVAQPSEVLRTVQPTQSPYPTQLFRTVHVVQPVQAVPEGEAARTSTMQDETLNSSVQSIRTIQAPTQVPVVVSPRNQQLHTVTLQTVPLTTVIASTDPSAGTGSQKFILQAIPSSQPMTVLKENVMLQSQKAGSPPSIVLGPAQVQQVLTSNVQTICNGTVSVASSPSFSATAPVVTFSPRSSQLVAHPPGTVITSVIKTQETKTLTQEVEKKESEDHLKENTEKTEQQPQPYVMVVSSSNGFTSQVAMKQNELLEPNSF
# Chain of HSF1 (Q00613 whole entry): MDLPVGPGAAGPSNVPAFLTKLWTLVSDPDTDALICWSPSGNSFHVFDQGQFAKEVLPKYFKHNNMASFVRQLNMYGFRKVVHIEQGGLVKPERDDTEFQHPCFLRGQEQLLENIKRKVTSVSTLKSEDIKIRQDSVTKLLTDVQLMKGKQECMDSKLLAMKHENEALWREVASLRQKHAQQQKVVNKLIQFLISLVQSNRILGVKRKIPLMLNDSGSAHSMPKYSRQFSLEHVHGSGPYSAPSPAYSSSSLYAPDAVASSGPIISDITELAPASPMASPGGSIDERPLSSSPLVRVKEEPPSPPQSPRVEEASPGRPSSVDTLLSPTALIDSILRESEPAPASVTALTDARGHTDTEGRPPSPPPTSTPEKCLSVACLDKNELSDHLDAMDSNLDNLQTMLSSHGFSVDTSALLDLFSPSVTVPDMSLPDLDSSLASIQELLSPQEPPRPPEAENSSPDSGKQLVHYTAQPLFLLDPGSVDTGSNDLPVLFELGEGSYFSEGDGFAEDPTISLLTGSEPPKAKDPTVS
# Chain of ELF4 (Q99607 whole entry): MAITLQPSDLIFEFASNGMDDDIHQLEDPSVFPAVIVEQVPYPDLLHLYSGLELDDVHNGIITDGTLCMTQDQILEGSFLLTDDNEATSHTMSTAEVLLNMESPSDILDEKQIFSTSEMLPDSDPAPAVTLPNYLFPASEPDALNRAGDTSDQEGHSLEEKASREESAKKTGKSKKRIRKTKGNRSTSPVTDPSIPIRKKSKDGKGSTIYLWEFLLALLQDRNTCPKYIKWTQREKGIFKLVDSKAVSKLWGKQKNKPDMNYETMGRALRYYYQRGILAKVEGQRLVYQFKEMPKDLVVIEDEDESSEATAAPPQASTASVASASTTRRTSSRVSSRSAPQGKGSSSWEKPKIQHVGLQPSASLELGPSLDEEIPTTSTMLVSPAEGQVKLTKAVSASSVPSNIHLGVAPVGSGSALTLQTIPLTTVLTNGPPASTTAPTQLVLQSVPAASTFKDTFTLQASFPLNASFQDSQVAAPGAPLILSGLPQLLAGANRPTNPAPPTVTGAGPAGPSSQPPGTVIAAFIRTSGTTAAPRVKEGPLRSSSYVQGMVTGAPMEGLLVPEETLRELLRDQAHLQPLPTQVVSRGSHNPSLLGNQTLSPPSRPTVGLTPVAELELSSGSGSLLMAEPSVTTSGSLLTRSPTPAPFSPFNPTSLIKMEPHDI
# Chain of ETV1 (P50549 whole entry): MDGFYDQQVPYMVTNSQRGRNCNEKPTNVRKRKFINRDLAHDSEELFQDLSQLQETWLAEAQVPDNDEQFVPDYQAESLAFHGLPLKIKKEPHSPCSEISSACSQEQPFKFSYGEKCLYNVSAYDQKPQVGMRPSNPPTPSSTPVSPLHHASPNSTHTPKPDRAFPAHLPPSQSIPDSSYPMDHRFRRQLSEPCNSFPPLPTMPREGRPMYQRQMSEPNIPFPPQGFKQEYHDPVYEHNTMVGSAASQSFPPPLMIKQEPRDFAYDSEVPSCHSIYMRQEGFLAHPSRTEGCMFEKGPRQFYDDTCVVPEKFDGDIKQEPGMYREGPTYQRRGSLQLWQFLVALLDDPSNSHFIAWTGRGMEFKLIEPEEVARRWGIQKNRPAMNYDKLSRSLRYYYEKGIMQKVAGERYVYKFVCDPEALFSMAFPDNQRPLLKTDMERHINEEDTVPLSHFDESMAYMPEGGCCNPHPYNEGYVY
sequence,measurement,setting,value
CAACGA,binding signal,[1],"1.05 fold enrichment (6-mer frequency, TF over GST control)"
same,binding signal,[2],"1.08 fold enrichment (6-mer frequency, TF over GST control)"
same,binding signal,[3],"1.08 fold enrichment (6-mer frequency, TF over GST control)"
same,binding signal,[4],"1.07 fold enrichment (6-mer frequency, TF over GST control)"
same,binding signal,[5],"1.1 fold enrichment (6-mer frequency, TF over GST control)"
same,binding signal,[6],"1.01 fold enrichment (6-mer frequency, TF over GST control)"
same,binding signal,[7],"1.03 fold enrichment (6-mer frequency, TF over GST control)"
same,binding signal,[8],"1.09 fold enrichment (6-mer frequency, TF over GST control)"
same,binding signal,[9],"1.01 fold enrichment (6-mer frequency, TF over GST control)"
same,binding signal,[10],"1.02 fold enrichment (6-mer frequency, TF over GST control)"
same,binding signal,[11],"1 fold enrichment (6-mer frequency, TF over GST control)"
same,binding signal,[12],"1.1 fold enrichment (6-mer frequency, TF over GST control)"
same,binding signal,[13],"1.1 fold enrichment (6-mer frequency, TF over GST control)"
same,binding signal,[14],"1.14 fold enrichment (6-mer frequency, TF over GST control)"
same,binding signal,[15],"1.01 fold enrichment (6-mer frequency, TF over GST control)"
same,binding signal,[16],"1.08 fold enrichment (6-mer frequency, TF over GST control)"
same,binding signal,[17],"1 fold enrichment (6-mer frequency, TF over GST control)"
